“And” between values parts separate entries of the source, which are not always exact repeats. Equal values may be shown once. Results filed as inconclusive are left out. Where a call stands in place of a potency, no number is given. Where a structure was tested more than once in an assay, its records may differ in their call. The source made the active and inactive calls. Unless noted, calls follow the shape of the full dose curve.
Assays:
[1] = Nuclear factor erythroid 2-related factor 2/antioxidant responsive element (Nrf2/ARE) small molecule agonists: qHTS cell viability counter screen in human keratinocytes (AID 1919968; active = well fitted cell-killing curve with a large enough effect in the repeat runs; also: nearly all actives have a fitted effect of over 55% in size; also: potency is read from the fitted curve at half-maximal effect)
Outline: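 Parallel cytotoxicity read: KeratinoSens HaCaT cells, compound treatment 23 h, viability by CellTiter-Fluor fluorescence 1 h post-reagent.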

[2] = Nuclear factor erythroid 2-related factor 2/antioxidant responsive element (Nrf2/ARE) small molecule agonists: luciferase reporter gene qHTS assay in human keratinocytes (AID 1919969); also: nearly all actives have a fitted effect of over 35% in size; also: potency is read from the fitted curve at half-maximal effect
[3] = G protein-coupled receptor (GPCR) small molecule agonists, calcium flux assay: HEK293 wild type cell line counter screen (AID 1920065); also: potency is read from the fitted curve at half-maximal effect
Outline: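 Non-specific calcium responders were flagged by adding DMSO-dissolved compounds to dye-loaded cells and reading 480/540 nm fluorescence each second for 3 min; ATP served as positive control.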

[4] = p53 small molecule agonists, cell-based qHTS assay with human liver microsomes (AID 1963577);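 also: p53 response element beta-lactamase reporter cells with liver microsomes plus NADPH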
Outline: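 Reporter activation was measured by LiveBLAzer fluorescence intensity in p53RE-bla cells, which had been exposed to compounds for 16 h at 37 C alongside 0.5 mg/mL human liver microsomes and 0.5 mg/mL NADPH (final concentrations).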

[5] = p53 small molecule agonists, cell-based qHTS assay with rat liver microsomes (AID 1963578)
Outline: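 Compound in DMSO added to p53RE-bla cells 5 h post-plating; rat microsomes/NADPH 0.5 mg/mL final; 16 h, 37 C; LiveBLAzer 2 h RT.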

[6] = p53 small molecule agonists, cell-based qHTS assay with rat liver microsomes: qHTS cell viability counter screen (AID 1963580); also: nearly all actives have a fitted effect of over 45% in size; also: potency is read from the fitted curve at half-maximal effect
Outline: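 Cytotoxicity counter screen: intracellular ATP measured by CellTiter-Glo luminescence in the same wells as the beta-lactamase reporter read, on HCT-116 p53RE-bla cells exposed 16 h at 37 C to compounds with rat liver microsomes and NADPH, each 0.5 mg/mL final.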

[7] = p53 small molecule agonists, cell-based qHTS assay: qHTS cell viability counter screen (AID 1963581); also: nearly all actives have a fitted effect of over 45% in size; also: potency is read from the fitted curve at half-maximal effect
Outline: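 Multiplexed with the reporter read, a CellTiter-Glo step (30 min, room temperature) gauges ATP-based viability of HCT-116 p53RE-bla cells after 16 h compound incubation at 37 C.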

[8] = p53 small molecule agonists, cell-based qHTS assay (AID 1963582; active = well fitted activation curve with a large enough effect in the signal ratio in the repeat runs, not every such curve was filed as active; the % refers to the signal ratio)
Outline: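 Beta-lactamase reporter cells (p53RE-bla) treated with compounds for 16 h at 37 C; FRET substrate, 2 h, room temperature; fluorescence intensity.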

[9] = target: 5-hydroxytryptamine receptor 2A (Homo sapiens) (UniProt P28223); experiment: 5-hydroxytryptamine receptor 2A (HTR2A) small molecule antagonists, cell-based qHTS assay (AID 1963586); also: nearly all actives have a fitted effect of over 45% in size; also: potency is read from the fitted curve at half-maximal effect
5-hydroxytryptamine receptor 2A (Homo sapiens), sequence (P28223 whole entry, looked up): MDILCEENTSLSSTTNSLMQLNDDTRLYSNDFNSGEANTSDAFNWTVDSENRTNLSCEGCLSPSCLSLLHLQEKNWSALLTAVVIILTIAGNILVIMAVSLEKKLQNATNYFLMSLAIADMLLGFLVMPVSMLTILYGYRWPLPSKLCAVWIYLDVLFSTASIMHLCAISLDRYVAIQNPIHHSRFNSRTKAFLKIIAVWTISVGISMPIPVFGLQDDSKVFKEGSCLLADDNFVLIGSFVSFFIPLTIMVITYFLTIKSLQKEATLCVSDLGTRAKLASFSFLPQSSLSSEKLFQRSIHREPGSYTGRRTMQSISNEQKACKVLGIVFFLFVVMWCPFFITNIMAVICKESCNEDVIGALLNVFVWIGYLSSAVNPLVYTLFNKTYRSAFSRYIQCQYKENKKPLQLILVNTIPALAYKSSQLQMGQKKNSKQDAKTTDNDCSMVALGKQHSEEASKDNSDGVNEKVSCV
Outline: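 CHO cells stably expressing human HTR2A were plated for 18 h at 37 C, then loaded with calcium dye for 1 h. Compounds were preincubated 5 min at room temperature before DOI (4 nM solution) was added. Kinetic fluorescence was read for 3 min.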

[10] = target: 5-hydroxytryptamine receptor 2A (Homo sapiens) (UniProt P28223); experiment: 5-hydroxytryptamine receptor 2A (HTR2A) small molecule agonists, cell-based qHTS assay (AID 1963587); also: nearly all actives have a fitted effect of over 30% in size; also: potency is read from the fitted curve at half-maximal effect
Outline: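 CHO cells stably expressing human HTR2A, plated 18 h, loaded with calcium dye 1 h at 37 C. Agonist mode: compounds added and intracellular calcium fluorescence recorded kinetically for 2 min at 1 sec intervals.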

[11] = target: Muscarinic acetylcholine receptor M1 (Homo sapiens) (UniProt P11229); experiment: Cholinergic receptor muscarinic 1 (CHRM1) small molecule antagonists, cell-based qHTS assay (AID 1963588); also: nearly all actives have a fitted effect of over 40% in size; also: potency is read from the fitted curve at half-maximal effect
Muscarinic acetylcholine receptor M1 (Homo sapiens), sequence (P11229 whole entry, looked up): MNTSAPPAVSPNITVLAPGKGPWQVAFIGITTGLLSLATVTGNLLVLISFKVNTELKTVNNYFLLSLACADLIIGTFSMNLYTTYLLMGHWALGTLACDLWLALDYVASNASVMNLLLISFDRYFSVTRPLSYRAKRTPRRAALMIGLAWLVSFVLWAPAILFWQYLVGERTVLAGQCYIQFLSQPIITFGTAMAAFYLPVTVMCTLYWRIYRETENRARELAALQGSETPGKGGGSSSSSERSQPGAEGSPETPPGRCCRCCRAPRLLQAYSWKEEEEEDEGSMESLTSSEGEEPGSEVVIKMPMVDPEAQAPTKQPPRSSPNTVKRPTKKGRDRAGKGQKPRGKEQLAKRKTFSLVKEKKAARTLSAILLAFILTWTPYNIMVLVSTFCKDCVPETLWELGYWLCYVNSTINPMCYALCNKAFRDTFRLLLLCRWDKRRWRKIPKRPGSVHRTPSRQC
Outline: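 Compounds were tested at 15 concentrations in three independent runs. Dye-loaded CHRM1-CHO cells were exposed 5 min at room temperature before stimulation by acetylcholine added at 50nM. Intracellular calcium was read kinetically on FDSS for 3 min.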

[12] = target: Muscarinic acetylcholine receptor M1 (Homo sapiens) (UniProt P11229); experiment: Cholinergic receptor muscarinic 1 (CHRM1) small molecule agonists, cell-based qHTS assay (AID 1963589); also: nearly all actives have a fitted effect of over 35% in size; also: potency is read from the fitted curve at half-maximal effect
Outline: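 qHTS, 15-point titration, 3 independent runs: compounds pin-transferred onto dye-loaded CHRM1-CHO cells (human M1), calcium fluorescence followed every second to detect agonism.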

[13] = cAMP Responsive Elements (CRE) small molecule agonists, cell-based qHTS assay (AID 1963590)
Outline: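 Quantitative HTS for CRE agonists: HEK 293T CRE-bla cells, overnight plating, 3 h compound incubation at 37 C/5% CO2, then 2 h room-temperature LiveBLAzer B/G FRET substrate loading.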

[14] = cAMP Responsive Elements (CRE) small molecule antagonists, cell-based qHTS assay (AID 1963591; active = well fitted inhibition curve with a large enough effect in the signal ratio in the repeat runs, not every such curve was filed as active; the % refers to the signal ratio)
Outline: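 Fluorescence intensity from cleaved LiveBLAzer B/G substrate (2 h, room temperature) quantified CRE-bla activity in HEK 293T cells exposed 3 h to compound with 0.25 uM final NKH477.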

[15] = target: Beta-2 adrenergic receptor (Homo sapiens) (UniProt P07550); experiment: Adrenergic beta2 receptor (ADRB2) small molecule antagonists, cell-based qHTS assay (AID 1963592); also: nearly all actives have a fitted effect of over 50% in size; also: potency is read from the fitted curve at half-maximal effect
Beta-2 adrenergic receptor (Homo sapiens), sequence (P07550 whole entry, looked up): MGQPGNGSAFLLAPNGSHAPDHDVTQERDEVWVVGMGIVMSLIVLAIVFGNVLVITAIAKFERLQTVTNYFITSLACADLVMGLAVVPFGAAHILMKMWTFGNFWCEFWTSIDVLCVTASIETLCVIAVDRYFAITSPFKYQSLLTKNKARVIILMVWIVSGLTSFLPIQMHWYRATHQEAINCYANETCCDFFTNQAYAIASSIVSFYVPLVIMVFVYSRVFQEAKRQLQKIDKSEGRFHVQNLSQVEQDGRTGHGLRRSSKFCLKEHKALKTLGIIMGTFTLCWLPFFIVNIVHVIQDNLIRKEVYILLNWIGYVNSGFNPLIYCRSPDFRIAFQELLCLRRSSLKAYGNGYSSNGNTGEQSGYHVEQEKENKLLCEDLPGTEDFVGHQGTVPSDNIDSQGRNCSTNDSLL
Outline: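 Assay format: CHO-ADRB2 cells, 18-20hr seeding at 37C/5% CO2, then compound plus 1nM isoproterenol agonist mix for 0.5hr RT. Homogeneous time-resolved fluorescence cAMP detection after 1hr, expressed as 665/615 nm ratio.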

[16] = target: Beta-2 adrenergic receptor (Homo sapiens) (UniProt P07550); experiment: Adrenergic beta2 receptor (ADRB2) small molecule agonists, cell-based qHTS assay (AID 1963593);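 also: CHO cells stably overexpressing human ADRB2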
Outline: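 CHO cells stably over-expressing ADRB2 were plated overnight at 37C, then dosed with compounds plus a stimulation mix containing 100uM IBMX and 25uM Ro-20-1724 for 0.5hr at room temperature. cAMP was measured by HTRF competition, 1hr.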

[17] = target: D(2) dopamine receptor (Homo sapiens) (UniProt P14416); experiment: Dopamine D2 receptor (DRD2) small molecule agonists, cell-based qHTS assay (AID 1963594); also: nearly all actives have a fitted effect of over 35% in size
D(2) dopamine receptor (Homo sapiens), sequence (P14416 whole entry, looked up): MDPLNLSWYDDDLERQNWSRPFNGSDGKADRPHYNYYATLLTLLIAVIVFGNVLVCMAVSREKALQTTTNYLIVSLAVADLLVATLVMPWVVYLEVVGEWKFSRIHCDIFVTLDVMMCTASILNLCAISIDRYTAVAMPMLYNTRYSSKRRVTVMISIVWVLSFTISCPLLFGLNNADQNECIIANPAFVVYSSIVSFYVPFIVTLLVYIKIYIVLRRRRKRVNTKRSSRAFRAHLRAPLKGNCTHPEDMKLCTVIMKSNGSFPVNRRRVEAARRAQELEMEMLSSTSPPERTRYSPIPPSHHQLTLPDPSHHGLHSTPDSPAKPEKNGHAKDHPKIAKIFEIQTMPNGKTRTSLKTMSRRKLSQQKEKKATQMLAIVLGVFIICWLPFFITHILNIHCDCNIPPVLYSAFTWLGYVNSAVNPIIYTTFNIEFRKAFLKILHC
Outline: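 HEK293 cells stably expressing human DRD2, pre-treated with PDE inhibitor Ro20-1724 (0.1 mM final) and compound 10 min at room temperature, then stimulated with NKH477 (200nM […]) for 30 min. cAMP read by HTRF (665/620 nm).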

[18] = target: D(2) dopamine receptor (Homo sapiens) (UniProt P14416); experiment: Dopamine D2 receptor (DRD2) small molecule antagonists, cell-based qHTS assay (AID 1963595; active = well fitted inhibition curve with a large enough effect in the signal ratio in the repeat runs, with a control signal flat; the % refers to the signal ratio; also: potency is read from the fitted curve at half-maximal effect)
Outline: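 In this cell-based antagonist screen, compounds act for 10 min at room temperature before a 30 min challenge with 12 nM quinpirole and 200 nM NKH477. cAMP is quantified by HTRF competition in DRD2-HEK293 cells containing 0.1 mM Ro20-1724.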

[19] = p53 small molecule agonists, cell-based qHTS assay with human liver microsomes: qHTS cell viability counter screen (AID 1963579); also: nearly all actives have a fitted effect of over 45% in size; also: potency is read from the fitted curve at half-maximal effect
Outline: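 HLM-supplemented (0.5 mg/mL final) and NADPH-supplemented (0.5 mg/mL final) p53RE-bla cultures, 4,000 cells per well, were dosed with compounds in DMSO for 16 h at 37 C; luminescent ATP detection (CellTiter-Glo, 30 min, room temperature) quantified surviving cells.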

Structure (SMILES)	Potency [1]	Potency [2]	Potency [3]	Potency [4]	Potency [5]	Potency [6]	Potency [7]	Potency [8]	Potency [9]	Potency [10]	Potency [11]	Potency [12]	Potency [13]	Potency [14]	Potency [15]	Potency [16]	Potency [17]	Potency [18]	Potency [19]
COP(=O)(OC)OC	inactive	61.6 µM (active) and inactive	inactive	inactive	inactive	inactive	inactive	inactive	inactive	55.4 µM (active) and inactive	inactive	49.4 µM (active) and inactive	inactive	inactive	inactive	inactive	inactive	inactive	–
C[N+]1(C)CCCCC1	inactive	inactive	inactive	inactive	inactive	–	inactive	inactive	inactive	inactive	inactive	inactive	inactive	inactive	inactive	inactive	inactive	inactive	inactive
CCCCCCCCCCCCCCCCn1cc[n+](C)c1	inactive and 27.6 µM (active) and 13.7 µM (active)	inactive	inactive	inactive	inactive	inactive and 36.7 µM (active) and 32.5 µM (active)	25.8 µM (active)	–	inactive	–	inactive and 950 nM (active) and 2.66 µM (active)	inactive	inactive	inactive	inactive	–	inactive	inactive	37.1 µM (active) and inactive and 46.2 µM (active)
ClC(Cl)=C(Cl)C(Cl)=C(Cl)Cl	inactive	inactive	inactive	–	–	inactive	–	–	inactive	inactive	inactive	inactive	inactive	inactive	–	inactive	inactive	inactive	inactive
CCOc1cc(C=O)ccc1O	inactive	inactive	inactive	inactive	inactive	inactive	inactive	inactive	inactive	inactive	inactive	inactive	inactive	inactive	–	–	inactive	inactive	inactive
Nc1ccc(Cl)cc1N	inactive	31.9 µM (active) and 19.3 µM (active)	inactive	–	inactive	inactive	inactive	inactive	inactive	20.3 µM (active) and 6.16 µM (active)	–	inactive	–	inactive	inactive	inactive	inactive	inactive	inactive
Clc1cccc(Cl)c1Cl	inactive	inactive	inactive	–	–	inactive	inactive	–	inactive	–	inactive	inactive	inactive	inactive	inactive	inactive	inactive	inactive	inactive
Cc1ccc(OP(=O)(Oc2ccc(C)cc2)Oc2ccc(C)cc2)cc1	inactive	61 µM (active) and inactive	inactive	inactive	–	inactive	–	inactive	inactive	inactive	–	–	inactive	inactive	inactive	inactive	inactive	inactive	inactive
CCC(C)(C)c1ccc(O)cc1	61.8 µM (active) and inactive	inactive	inactive	inactive	inactive	inactive	inactive	inactive	37.9 µM (active) and inactive	55.5 µM (active) and inactive	inactive	inactive	–	–	inactive	inactive	inactive	–	inactive
COC(C)(C)C	inactive	inactive	inactive	inactive	inactive	inactive	inactive	inactive	inactive	inactive	inactive	inactive	inactive	–	inactive	inactive	inactive	inactive	inactive
CCOP(=S)(OCC)SCSC(C)(C)C	inactive	inactive	inactive	–	–	inactive	inactive	inactive	inactive	inactive	inactive	–	inactive	inactive	inactive	–	inactive	inactive	inactive
CC(C=O)Cc1ccc2c(c1)OCO2 (stereo unspecified)	inactive	inactive	inactive	inactive	inactive	inactive	inactive	inactive	inactive	inactive	inactive	inactive	inactive	inactive	inactive	–	inactive	inactive	inactive
N#Cc1c(Cl)c(Cl)c(Cl)c(C#N)c1Cl	2.68 µM (active) and 2.73 µM (active)	950 nM (active) and 969 nM (active)	inactive	inactive	inactive	inactive	18.2 µM (active)	–	inactive	inactive	inactive	inactive	–	–	inactive	–	inactive	15.1 µM (active) and 4.86 µM (active)	25.2 µM (active) and 18.2 µM (active)
CCCC[n+]1ccc(C)cc1	inactive and 27.2 µM (active)	inactive	inactive and 39 µM (active)	–	–	inactive and 20.3 µM (active)	inactive	–	inactive	inactive and 43.4 µM (active) and 39 µM (active)	inactive	inactive	inactive	inactive	inactive	inactive	inactive	inactive and 60.8 µM (active)	inactive and 40.6 µM (active)
c1cc2c(c(N3CCNCC3)c1)OCCO2	inactive	inactive	inactive	inactive	inactive	inactive	inactive	inactive	729 nM (active)	0.0601 µM (active)	inactive	inactive	inactive	inactive	15 µM (active)	–	inactive	inactive	–
NC(=O)CN1CCCC1=O	inactive	inactive	inactive	inactive	inactive	inactive	inactive	inactive	–	–	–	–	inactive	inactive	inactive	inactive	inactive	inactive	–
O=C1C2CC=CCC2C(=O)N1SC(Cl)(Cl)Cl (stereo unspecified)	inactive and 26.9 µM (active)	54.3 µM (active) and 7.57 µM (active)	inactive	inactive	inactive	inactive	inactive	inactive	inactive	24.1 µM (active)	inactive	inactive and 38.3 µM (active)	–	inactive	–	inactive	inactive	inactive and 23.9 µM (active)	inactive
ClCC(Br)CBr (stereo unspecified)	inactive	inactive	inactive	inactive	inactive	inactive	inactive	inactive	inactive	inactive	inactive	inactive	inactive	inactive	inactive	–	inactive	inactive	inactive
CC(Cl)CCl (stereo unspecified)	inactive	inactive	inactive	inactive	inactive	inactive	inactive	inactive	inactive	inactive	inactive	inactive	inactive	inactive	inactive	–	inactive	inactive	inactive
CCCCCCCCCCCC(=O)O	inactive	inactive	inactive	–	–	–	inactive	–	inactive	inactive	inactive	inactive	inactive	inactive	inactive	inactive	inactive	inactive	inactive
CC(C)(C)CC(C)(C)c1ccc(O)cc1	27.3 µM (active)	inactive	inactive	inactive	inactive	37.4 µM (active) and inactive	43.2 µM (active)	–	18.8 µM (active) and inactive	34.7 µM (active)	–	49 µM (active) and inactive	–	–	inactive	–	inactive	–	16.2 µM (active) and inactive
C=CC(C)=O	inactive	5.97 µM (active)	inactive	inactive	inactive	inactive	inactive	inactive	inactive	–	inactive	inactive	inactive	inactive	inactive	inactive	inactive	inactive	inactive
C=CCO	inactive	inactive	inactive	inactive	inactive	–	inactive	inactive	–	–	–	–	inactive	inactive	inactive and 61.1 µM (active)	inactive	inactive	inactive	inactive
O=[N+]([O-])c1cc([As](=O)(O)O)ccc1O	inactive	inactive	inactive	inactive	inactive	–	inactive	inactive	–	–	–	–	inactive	inactive	inactive	–	inactive	inactive	inactive
CCOC(=O)N(C)N=O	inactive	inactive	inactive	inactive	inactive	inactive	inactive	inactive	inactive	inactive	–	inactive	inactive	inactive	inactive	–	inactive	inactive	inactive
ClCCBr	inactive	inactive	inactive	–	inactive	inactive	inactive	inactive	–	inactive	inactive	inactive	inactive	inactive	inactive	inactive	inactive	inactive	inactive
CCC1(c2ccccc2)CCC(=O)NC1=O (stereo unspecified)	inactive	inactive	inactive	inactive	inactive	inactive	inactive	inactive	inactive	–	inactive	inactive	inactive	inactive	inactive	–	inactive	inactive	inactive
CC(C)OC(=O)Cc1ccccc1	inactive	inactive	inactive	inactive	inactive	inactive	inactive	inactive	inactive	inactive	inactive	inactive	inactive	inactive	inactive	–	inactive	–	inactive
C1CN2CCN1CC2	inactive	inactive	inactive	–	–	inactive	inactive	–	inactive	–	–	inactive and 54.9 µM (active)	inactive	inactive	inactive	inactive	inactive	inactive	inactive
N#CCC#N	inactive	61.1 µM (active)	inactive	inactive	inactive	inactive	inactive	–	inactive	–	inactive	–	inactive	inactive	inactive	inactive	inactive	inactive	–

From PubChem BioAssay (Tox21)
